Records with an inconclusive call do not appear. Calls of active or inactive are those of the source. How the source made its calls: active means hit-call score of the fitted dose curve at least 0.9, where 1 is the maximum; inconclusive means response in the unintended direction; inactive means score below 0.9.
Tests used:
[1] = biological target: Cellular tumor antigen p53 (Homo sapiens) (UniProt P04637); test: TOX21_p53_BLA_p3_ratio: Tox21 HCT-116 p53 Agonism Beta-lactamase Assay, Ratio, Phase 3 (AID 2283596)
Sequence of Cellular tumor antigen p53 (Homo sapiens) (P04637 whole entry, looked up): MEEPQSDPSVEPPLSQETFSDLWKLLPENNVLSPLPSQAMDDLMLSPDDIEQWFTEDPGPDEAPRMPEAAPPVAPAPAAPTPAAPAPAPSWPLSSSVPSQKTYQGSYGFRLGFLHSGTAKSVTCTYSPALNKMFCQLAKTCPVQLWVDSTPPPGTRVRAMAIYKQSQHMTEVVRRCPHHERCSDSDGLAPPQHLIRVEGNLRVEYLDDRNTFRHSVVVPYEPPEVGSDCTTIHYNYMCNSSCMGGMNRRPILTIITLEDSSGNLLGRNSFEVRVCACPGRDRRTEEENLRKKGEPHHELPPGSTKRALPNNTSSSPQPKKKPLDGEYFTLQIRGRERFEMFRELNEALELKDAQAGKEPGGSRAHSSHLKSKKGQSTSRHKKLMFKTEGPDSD
Method in brief: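 Cells were seeded at 4000/well, rested 5 h at 37C, then dosed with DMSO compound solutions (217-fold dilution) for 16 h. CCF4-AM substrate was loaded for 2 h at room temperature, and the 460/530 nm emission ratio was fitted for gain of signal versus DMSO.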

[2] = TOX21_p53_BLA_p4_viability: Viability Assessment in the Tox21 HCT-116 p53 Agonism Beta-lactamase Assay, Phase 4 (AID 2283597);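 further: hits lower the luminescence signal meaning cytotoxicity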
Method in brief: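 Readout: ATP luminescence (CellTiter-Glo), measured 30 min after reagent addition at RT. The reagent followed a 2 h CCF4-AM incubation, and the cells had been exposed to compound for 16 h at 37C.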

[3] = biological target: Cellular tumor antigen p53 (Homo sapiens) (UniProt P04637); test: TOX21_p53_BLA_p4_ratio: Tox21 HCT-116 p53 Agonism Beta-lactamase Assay, Ratio, Phase 4 (AID 2283601)
Method in brief: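 HCT116 cells carrying an inducible beta-lactamase reporter were plated at 4000 cells/well, rested 5 h, then exposed to compounds in DMSO (217-fold dilution) for 16 h at 37C. CCF4-AM substrate was loaded 2 h at room temperature; 460/530 nm emission ratio scored gain-of-signal versus DMSO.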

[4] = Tanguay_ZF_120hpf_MORT_legacy: (Legacy) Oregon State University Tanguay Lab 120 Hour Post-fertilization zebrafish Assay for Mortality (AID 2283633)
Method in brief: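 5D WT zebrafish, chorion removed 4 hpf; 1 embryo/well from 6 hpf; static exposure to 120 hpf, 28C, dark, sealed. Final DMSO 0.64%. Readout: binary mortality, brightfield, 24 + 120 hpf; DMSO as negative control.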

[5] = Tanguay_ZF_120hpf_YSE_legacy: (Legacy) Oregon State University Tanguay Lab 120 Hour Post-fertilization zebrafish Assay for Yolk Sac Edema (AID 2283634)
Method in brief: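 Dechorionate (pronase, 4 hpf) → place one 6 hpf embryo per well → static compound exposure, sealed and foil-covered, 28C, to 120 hpf → record yolk sac edema as present or absent. Final DMSO 0.64%.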

[6] = Tanguay_ZF_120hpf_EYE_legacy: (Legacy) Oregon State University Tanguay Lab 120 Hour Post-fertilization zebrafish Assay for Eye Malformation (AID 2283636)
Method in brief: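 Static waterborne exposure of dechorionated zebrafish embryos (strain Tropical 5D), 6 to 120 hpf, sealed plates at 28C, 0.64% DMSO vehicle. Eye malformation is scored as a binary endpoint, with gain of signal analysed relative to DMSO.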

[7] = Tanguay_ZF_120hpf_SNOU_legacy: (Legacy) Oregon State University Tanguay Lab 120 Hour Post-fertilization zebrafish Assay for Snout Malformation (AID 2283637)
Method in brief: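 Dechorionated zebrafish, individually housed from 6 hpf in covered, sealed wells at 28C with 0.64% DMSO vehicle, were examined at 120 hpf for snout malformation. Responses were binary and analysed positive-direction relative to DMSO.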

[8] = Tanguay_ZF_120hpf_JAW_legacy: (Legacy) Oregon State University Tanguay Lab 120 Hour Post-fertilization zebrafish Assay for Jaw Malformation (AID 2283638)
Method in brief: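 Steps: dechorionate 4 hpf embryos (pronase); plate 1/well at 6 hpf; add test chemical, 0.64% DMSO final; seal, cover, hold at 28C statically to 120 hpf; score jaw defect presence/absence microscopically. Dead embryos not scored.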

[9] = Tanguay_ZF_120hpf_OTIC_legacy: (Legacy) Oregon State University Tanguay Lab 120 Hour Post-fertilization zebrafish Assay for Otic Vesicle Malformation (AID 2283639)
Method in brief: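 Brightfield scoring at 120 hpf, binary present/absent; DMSO negative control, 5uM trimethyltin chloride positive control. Static exposure at 28C, final DMSO 0.64% (vol/vol). Dead embryos not scored for malformation.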

[10] = Tanguay_ZF_120hpf_PE_legacy: (Legacy) Oregon State University Tanguay Lab 120 Hour Post-fertilization zebrafish Assay for Pericardial Edema (AID 2283640)
Method in brief: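 Embryos from wild-type 5D adults were staged, then dosed in 0.64% DMSO. They were kept sealed in the dark at 28C until 120 hpf. Pericardial edema was then recorded as present or absent.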

[11] = Tanguay_ZF_120hpf_BRAI_legacy: (Legacy) Oregon State University Tanguay Lab 120 Hour Post-fertilization zebrafish Assay for Brain Malformation (AID 2283641)
Method in brief: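 Wild-type 5D larvae, static waterborne exposure to 120 hpf, 28C, 0.64% v/v DMSO. Brightfield scoring of brain defects, binary; dead embryos excluded. Positive ctrl 5uM trimethyltin chloride.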

[12] = Tanguay_ZF_120hpf_SOMI_legacy: (Legacy) Oregon State University Tanguay Lab 120 Hour Post-fertilization zebrafish Assay for Somite Malformation (AID 2283647)
Method in brief: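 Read-out: presence or absence of somite malformation in 120 hpf larvae, gain-of-signal relative to DMSO baseline. Embryos lacked chorion (pronase, 4 hpf) and were exposed statically from 6 hpf at 28C; dead larvae not scored.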

[13] = Tanguay_ZF_120hpf_PFIN_legacy: (Legacy) Oregon State University Tanguay Lab 120 Hour Post-fertilization zebrafish Assay for Pectoral Fin Malformation (AID 2283648);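 further: each larva judged yes or no for fin defect by brightfield with dead larvae skipped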
Method in brief: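 Scoring of pectoral fin malformation was binary, made at 120 hpf on larvae exposed statically from 6 hpf after enzymatic chorion removal. Activity was fitted upward relative to DMSO controls at 0.64% (vol/vol).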

[14] = Tanguay_ZF_120hpf_CFIN_legacy: (Legacy) Oregon State University Tanguay Lab 120 Hour Post-fertilization zebrafish Assay for Caudal Fin Malformation (AID 2283649)
Method in brief: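 Binary presence or absence of caudal fin malformation at 120 hpf, read by brightfield microscopy, with DMSO as baseline. Larvae came from 5D wild-type embryos exposed statically from 6 hpf at 28C after pronase dechorionation.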

[15] = Tanguay_ZF_120hpf_PIG_legacy: (Legacy) Oregon State University Tanguay Lab 120 Hour Post-fertilization zebrafish Assay for Pigmentation Malformation (AID 2283650)
Method in brief: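 Endpoint is incidence of abnormal pigmentation at 120 hpf in dechorionated 5D zebrafish exposed singly from 6 hpf at 28C, DMSO vehicle at 0.64%. Embryos dying by 24 or 120 hpf are excluded from scoring.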

[16] = Tanguay_ZF_120hpf_CIRC_legacy: (Legacy) Oregon State University Tanguay Lab 120 Hour Post-fertilization zebrafish Assay for Circulatory Malformation (AID 2283651)
Method in brief: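 Static exposure, 6–120 hpf, 28C, sealed and dark; one dechorionated 5D embryo/well; DMSO 0.64% v/v final. Binary circulation endpoint by brightfield; dead embryos not scored.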

[17] = biological target: Cellular tumor antigen p53 (Homo sapiens) (UniProt P04637); test: TOX21_p53_BLA_p5_ratio: Tox21 HCT-116 p53 Agonism Beta-lactamase Assay, Ratio, Phase 5 (AID 2283599)
Method in brief: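 HCT-116 cells carrying a p53-inducible beta-lactamase reporter were seeded at 4000 cells/well and dosed after 5 h with compound in DMSO (217-fold dilution). After 16 h at 37C, CCF4-AM substrate was added for 2 h, and the 460/530 nm emission ratio was scored as gain-of-signal versus DMSO.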

[18] = TOX21_p53_BLA_p5_viability: Viability Assessment in the Tox21 HCT-116 p53 Agonism Beta-lactamase Assay, Phase 5 (AID 2283600)
Method in brief: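 Workflow: seed 4000 cells per well, wait 5 h, add compounds (DMSO, 217-fold dilution), incubate 16 h, load CCF4-AM 2 h, add CellTiter-Glo, read luminescence after 30 min.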

[19] = TOX21_p53_BLA_p3_viability: Viability Assessment in the Tox21 HCT-116 p53 Agonism Beta-lactamase Assay, Phase 3 (AID 2283593);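 further: cells exposed to compound for 16 h before reading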
Method in brief: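 HCT-116 cells (4000/well) rested 5 h at 37C, then got DMSO compounds by pin tool (217-fold dilution) for 16 h at 37C, 5% CO2. After the bla read, CellTiter-Glo was added and luminescence read at 30 min, room temperature.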

[20] = Tanguay_ZF_120hpf_AXIS_legacy: (Legacy) Oregon State University Tanguay Lab 120 Hour Post-fertilization zebrafish Assay for Body Axis Malformation (AID 2283635)
Method in brief: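 Chorion is removed with pronase at 4 hpf, then single 6 hpf embryos are dosed (final DMSO 0.64%) and held statically at 28C in sealed, foil-covered plates. At 120 hpf body axis malformation is recorded as present or absent.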

Measured: outcome

Cc1ccccc1O
not listed: [17] | [18] | [19] | [20]
inactive: all other assays above

ClC1=C(Cl)[C@]2(Cl)[C@@H]3[C@@H]4C[C@@H]([C@H]5O[C@@H]45)[C@@H]3[C@@]1(Cl)C2(Cl)Cl
not listed: [4] | [8] | [12] | [13] | [15] | [16] | [19] | [20]
inactive: all other assays above

C=CC(N)=O
not listed: [2] | [12]
inactive: all other assays above

O=C(NC(=O)c1cc(F)c(F)cc1Cl)Nc1cc(F)ccc1N1CCC(C(=O)O)CC1
not listed: [11] | [12] | [17] | [18]
inactive: all other assays above

O=C(O)C(F)(F)C(F)(F)C(F)(F)C(F)(F)C(F)(F)C(F)(F)C(F)(F)C(F)(F)C(F)(F)F
not listed: [4] | [6] | [10] | [12] | [13] | [17]
inactive: all other assays above

CCOP(=S)(OCC)SCSC(C)(C)C
inactive: [3] | [5] | [6] | [7] | [9] | [10] | [11] | [13] | [15] | [16]

CCCCCCCCCc1ccc(O)cc1
not listed: [1] | [4] | [11] | [12] | [13] | [16] | [17] | [20]
inactive: all other assays above

CCCN(CCC)N=O
not listed: [4] | [9] | [11] | [12] | [17] | [18]
inactive: all other assays above

CC#Cc1cc(C)nc(Nc2ccccc2)n1
not listed: [1] | [9] | [10] | [12] | [17] | [20]
inactive: all other assays above

From PubChem BioAssay (EPA / NIEHS)
